Entries with a potency or affinity are not part of this list. Activity calls are given as the source filed them. No rule for the calls is given here.
Biological target: CAAX prenyl protease 2 (Homo sapiens) (UniProt Q9Y256)
Assay: inhibition of Ras-converting CAAX protease Rce1 – biochemical, yeast membranes, quenched-peptide fluorescence, cherry-pick, dose response (AID 588849)
Settings: yeast membrane fractions expressing human Rce1, quenched-peptide fluorescence, 4 h; series mostly up to 10 µM

CAAX prenyl protease 2 (Homo sapiens), sequence (Q9Y256 whole entry, looked up): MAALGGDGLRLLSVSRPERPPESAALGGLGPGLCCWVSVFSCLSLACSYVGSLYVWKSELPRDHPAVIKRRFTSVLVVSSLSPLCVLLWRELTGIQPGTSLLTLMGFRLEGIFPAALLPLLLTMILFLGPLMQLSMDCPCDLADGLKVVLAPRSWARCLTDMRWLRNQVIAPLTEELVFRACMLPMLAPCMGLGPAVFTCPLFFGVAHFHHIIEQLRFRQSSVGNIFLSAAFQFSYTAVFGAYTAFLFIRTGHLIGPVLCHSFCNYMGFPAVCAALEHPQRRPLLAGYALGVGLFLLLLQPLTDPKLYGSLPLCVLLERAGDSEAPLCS

outcome, inactive:
COc1ccc(-n2nc(C(=O)NCC(=O)N3CCC(C)CC3)c3ccccc3c2=O)cc1
O=C(Nc1ccc(N2CCOCC2)c(Cl)c1)c1cc2ccccc2o1
CS(=O)(=O)c1ccc(C(=O)OCC(=O)N(CCc2ccccc2)Cc2ccccc2)cc1
O=C(COC(=O)c1ccccc1Cc1ccccc1)NC1CCS(=O)(=O)C1 (centres undefined)
CCCCOc1ccc(Cc2c(COCC)[nH]c(=S)[nH]c2=O)cc1
COc1ccccc1N1CCN(c2ncc(C(=O)N3CCN(c4cccc(Cl)c4)CC3)c3ccccc23)CC1
CCC(C)(C)c1ccc(OCCCC[n+]2cccc(C)c2C)c(C(C)(C)CC)c1
CCOc1cc(CNC2CCCC2)ccc1OCc1ccccc1Cl
CCOc1ccc(N(CC(=O)NC2CC3CCC2C3)S(=O)(=O)c2ccccc2)cc1 (centres undefined)
Cc1ccccc1OC(C)C(=O)N1CCC(Cc2ccccc2)CC1 (centres undefined)
CCOc1ccc(C2C(C(=O)OC)=CN(C(C)c3ccccc3)C=C2C(=O)OC)cc1 (centres undefined)
CCCCOC(=O)Nc1nc(C)c(C(=O)OCC)s1
COCCNc1nc(N)c([N+](=O)[O-])c(N2CCCCCC2)n1
O=C(Nc1cccc(-c2cn3ccccc3n2)c1)C1CC1
O=C(NCC1CC1)c1ccc(Nc2nc3ccc(Br)cc3[nH]2)cc1
CCCNC(=O)c1c(N)n(-c2ccc(S(N)(=O)=O)cc2)c2nc3ccccc3nc12
CCCN(CCC)CCNC(=O)c1cc2c(-c3ccc(Cl)cc3)nn(C)c2s1
c1ccc(-c2ccc(-c3cn4c(n3)CCC4)cc2)cc1
Cc1cc(C)n2cc(CSc3nncn3C)nc2n1
COc1ccc(-c2cn3ccccc3n2)cc1[N+](=O)[O-]
CC1CCc2c(sc(NC(=O)COC(=O)c3ccccc3NCc3ccco3)c2C#N)C1 (centres undefined)
O=C(COc1ncnc2cc([N+](=O)[O-])ccc12)NC(=O)NC1CCCCC1
CCCCCCSc1cc(-c2nc3cc(C)ccn3c2NCCCC)ccc1OC
CCn1nc(C)cc1C(=O)NC1CC(C)(C)Cc2c1cnn2-c1cccc(F)c1 (centres undefined)
O=C(CSc1n[nH]c(-c2ccc(S(=O)(=O)N3CCCCC3)cc2)n1)Nc1nccs1
CC1=NN(c2ccccc2)C(=O)/C1=C\c1ccc(Br)s1
C/C(CC(=O)NCc1ccco1)=N\NC(=O)c1ccc([N+](=O)[O-])cc1Cl
CCC(COC)NC(=O)CCc1nnc(Cc2cccc(C(F)(F)F)c2)o1 (centres undefined)
CC(C)c1cc(=O)oc2c3c4c(cc12)CCCN4CCC3
CN1CCN(Cc2c(C(=O)N/N=C/c3cccc(Br)c3)nnn2-c2nonc2N)CC1
COc1ccc(Br)cc1C(=O)Nc1cc(C)cc(C)c1
CCC1CCCCN1C(=O)NC(=O)c1ccccc1 (centres undefined)
CCCCNC(=S)N=Nc1c(O)n(Cc2ccccc2)c2ccccc12
CCOc1ccc(OCC)c(NC(=O)c2nnn(CC(=O)Nc3cc(C)cc(C)c3)c2N)c1
CCOC(=O)c1nnn2c1nc(N1CCOCC1)c1ccccc12
CCCN(CCC)CCNC(=O)c1cc2c(-c3ccccc3F)nn(C)c2s1
Cc1cc(C)n(-c2nc3ccccc3c(=O)n2OCC(=O)N(C)C)n1
COC(C/C=C/[C@H](O)[C@@H](C)OCc1ccccc1)OC
CN(C)CC(C)(C)CNC(=S)NCc1ccc2c(c1)OCO2

Source: PubChem BioAssay AID588849 (Broad Institute, 2011)
